# Compounds without any hit were thinned out: in the full panel of roughly 83,000, 20% have a hit.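 96-well plates, one dose, 48 hours. Percent growth reported; active if below 10.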 Unmarked numbers belong to inactive results.
# Test system: OVCAR-5 ovarian
# Experiment: NCI-60 one-dose screen, 48 h (100 = growth as untreated, 0 = no growth, -100 = all killed)
# Conditions: 10 µM unless noted
row,SMILES,growth
1,O=C(OCC1CCCO1)c1ccc([N+](=O)[O-])cc1 (stereo unspecified),109%
2,Cc1ccc(NC(=O)c2ccccc2Cl)cc1,99.1%
3,C/C(O)=C(/C=N\C(=S)Nc1ccc(S(=O)(=O)Nc2nccs2)cc1)C(=O)Nc1ccccc1C,103%
4,NC(=S)N/N=C/c1ccc(Cl)cc1,108%
5,Oc1ccc(CCC2CCNc3ccccc32)cc1 (stereo unspecified),97.9%
6,O=C(NC1CCCCC1)c1ccc(Cl)cc1,99.5%
7,CCOC(=O)CO,105%
8,CC(c1ccccc1)N(C)C (stereo unspecified),92.8%
9,CC(CCC#N)(CCC#N)C(=O)c1ccccc1,109%
10,Cc1ccc2nc(-c3ccc(N=Cc4ccccc4O)cc3)sc2c1,92.2%
11,Nc1cc2ccccc2c(O)c1O,76.1%
12,CCOc1ccccc1NC(=O)CCl,124%
13,CCC12OC(COc3ccccc3)CN1CCN2c1ccccc1 (stereo unspecified),98% [100 µM]
14,Cc1ccc(S(=O)(=O)CCCl)cc1,101%
15,CC(C)c1ccccc1NC(=O)N1CCC(C(C)C)CC1,117%
16,COc1ccc(C2CC(c3ccccc3)=Nc3ccccc3S2)cc1 (stereo unspecified),116%
17,NC(CO)(CO)c1ccccc1,101%
18,C=CC(=O)OC1CCC(C(C)(C)CC)CC1 (stereo unspecified),103%
19,Cc1[nH]n(-c2ccccc2)c(=O)c1C=NC(=S)C(N)=S,109%
20,COc1cccc2c1Cc1ccccc1-2,107%
21,NC(=O)N1CCOCC1,108%

# Reference: PubChem BioAssay (NCI)
